Only some compounds are listed: those with a hit (about 2.9% of all), similar ones and a draw of the others.
EPAC1 agonist: human EPAC1 agonism, validation. AID 1645883. O95398. Potency, µM, inactives show max response, positive = active, hits mostly activators. 16,000 tested, 1% active. EPAC1 Rap1b BODIPY-GDP exchange, fluorescence; also: nearly all actives have a fitted effect of over 70% in size
EPAC2 antag: validation of human EPAC2 antagonists; 16,000 tested, 1.7% active; AID 1645886; Q8WZA2; EPAC2 Rap1B BODIPY-GDP exchange, fluorescence; Potency, µM (top dose mostly 112 µM), without a hit: at the highest dose activity, negative = inhibition, actives largely listed as inhibitors;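 also: 100% = activation by cAMP agonist control; nearly all actives have a fitted effect of over 40% in size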
Target sequence (Q8WZA2 whole entry, looked up): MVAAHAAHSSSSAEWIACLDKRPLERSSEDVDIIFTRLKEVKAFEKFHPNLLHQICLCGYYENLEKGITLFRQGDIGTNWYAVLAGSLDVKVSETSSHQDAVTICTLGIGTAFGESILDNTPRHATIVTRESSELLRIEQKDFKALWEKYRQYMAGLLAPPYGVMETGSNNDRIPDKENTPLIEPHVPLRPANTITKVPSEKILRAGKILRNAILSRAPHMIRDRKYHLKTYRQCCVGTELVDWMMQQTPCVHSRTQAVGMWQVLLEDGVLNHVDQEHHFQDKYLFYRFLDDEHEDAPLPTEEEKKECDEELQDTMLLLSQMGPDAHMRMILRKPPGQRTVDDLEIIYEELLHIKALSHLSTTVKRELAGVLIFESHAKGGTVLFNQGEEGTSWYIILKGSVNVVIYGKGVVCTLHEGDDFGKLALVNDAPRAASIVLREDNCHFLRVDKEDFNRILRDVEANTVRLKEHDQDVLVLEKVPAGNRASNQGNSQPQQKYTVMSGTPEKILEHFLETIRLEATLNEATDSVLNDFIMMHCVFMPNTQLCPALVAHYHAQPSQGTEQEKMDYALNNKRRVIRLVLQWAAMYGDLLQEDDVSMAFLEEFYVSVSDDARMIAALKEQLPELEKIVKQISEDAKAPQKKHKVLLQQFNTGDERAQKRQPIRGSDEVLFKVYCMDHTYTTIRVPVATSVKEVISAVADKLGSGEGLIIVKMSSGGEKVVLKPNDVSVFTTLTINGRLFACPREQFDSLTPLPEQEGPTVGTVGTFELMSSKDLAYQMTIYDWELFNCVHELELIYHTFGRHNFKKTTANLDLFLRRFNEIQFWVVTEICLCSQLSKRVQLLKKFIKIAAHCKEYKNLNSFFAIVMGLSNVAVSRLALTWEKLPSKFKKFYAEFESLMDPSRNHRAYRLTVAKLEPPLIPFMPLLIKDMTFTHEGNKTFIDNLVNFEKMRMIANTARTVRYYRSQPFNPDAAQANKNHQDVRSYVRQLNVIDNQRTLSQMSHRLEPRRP
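Fluorescent exchange read-out: 100 nM EPAC2 with 250 nM RAP1B–BODIPY-GDP and 50 uM GDP; BODIPY-GDP release lowers fluorescence. Read at 480/540 nm every 5 min for 30 min at room temperature; normalized to 6.5 mM cAMP.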
Numbers without * were called inactive; i = inactive; ? = inconclusive; ! = a repeat was not active; [ ] = remark or other dose. Calls follow the shape of the dose curve; as a rule, active = well fitted curve in the direction sought with a large enough effect; inconclusive = small, poorly fitted or top-dose-only effect, or another doubt; inactive = no such curve, though single readings can be large; an effect the other way counts as inactive or inconclusive. Unless noted, % is scaled to controls: 0 for no effect and ±100 for the full control effect; potency is read from the fitted curve at half-maximal effect.

SMILES	EPAC1 agonist	EPAC2 antag
COC(=O)c1sccc1S(=O)(=O)N1CCC(n2c(CC3CCCC3)nc3cccnc32)CC1	-7%	1%
COc1cccc(CNc2ncnc3sc(C(=O)N4CC5CCC4C5)c(C)c23)c1OC (configuration not stated)	-1%	-3%
CCOC(=O)N1CCN(Cc2ccc3c(c2)CN(C(=O)c2cc(-c4ccccc4)no2)CCO3)CC1	6%	-18%
FC(F)(F)C(Cl)Br (configuration not stated)	-43%	-19%
COc1ccc(/C=C/C(=O)NCC2Cc3cccc(-c4nc(C)cnc4C)c3O2)cc1OC (configuration not stated)	-18%	3%
CCOC(=O)C1=C(COCCN)NC(C)=C(C(=O)OC)C1c1ccccc1Cl (configuration not stated)	1%	-4%
COc1ccc2c(c1)-c1nc(-n3ncc(C(=O)NC(C)(C)CO)c3C3CC3)ncc1CC2	-8%	-5%
O=C(CN1CCN(Cc2ccc3c(c2)OCO3)CC1)N1c2ccccc2Sc2ccccc21	11%	-23%
Cc1cnc2ccccc2c1/C=C/c1ccc(N(C)C)cc1	100µM*	-34%
O.O.O.O.O.O.O.O=S(=O)([O-])[O-].[Co+2]	-32%	50µM*
C[N+]1(C)[C@@H]2CC(OC(=O)[C@H](CO)c3ccccc3)C[C@H]1[C@H]1O[C@@H]12 (some centres not stated)	1%	-40%
CCC(CN)CC(C)CCNCC(O)CNCC(C)CC(CC)CN (configuration not stated)	0%	15%
COC(=O)c1ccccc1NS(C)(=O)=O	-34%	?
CCn1ccnc1CC1COc2ccccc2O1 (configuration not stated)	-4%	35µM*!
CCCc1c(OCCCOc2ccc(OCC(=O)O)cc2)ccc(CC=O)c1O	-31%	45µM*
COc1cccc(C2(CC(=O)N3CCN(c4nonc4C)CC3)CC(=O)N(C3CCCC3)C2=O)c1 (configuration not stated)	0%	1%
COC(=O)C[C@H]1c2ccc(C(F)(F)F)cc2S(=O)(=O)N1Cc1ccccc1	-5%	25µM*
OCCN(CCO)c1nc(N2CCCCC2)c2nc(N(CCO)CCO)nc(N3CCCCC3)c2n1	35µM*!	?
CN(C)Cc1ccccc1-c1ccc2ncnc(N(C)Cc3ccco3)c2c1	14%	-26%
O=C1O[C@@H]2[C@@H](O)[C@H](O)O[C@@H]2[C@H]1O	5%	-15%
Nc1cc(N)cc(N)c1	10%	56µM*
COCCCNc1ncnc2sc(C(=O)N3CCOCC3)c(C)c12	-23%	-11%
COc1cccc(CNC(=O)c2c(OC)cc(=O)n3c2CCN(C(=O)C2=C(C)OCCO2)CC3)c1	-13%	-12%
Cc1c(C(=O)N(C)C2CCOC2)sc2ncnc(NCc3ccc4c(c3)OCO4)c12 (configuration not stated)	1%	4%
Cn1cccc1C(=O)N1CCC[C@@]2(CCN(c3cccc(-c4ccccc4)c3)C2)C1	17%	-29%
SMILES	EPAC1 agonist	EPAC2 antag
CN1CCN(c2ncc3nc(-c4cn(C)c5ccccc45)c(=O)n(CCC#N)c3n2)CC1	112µM*	90%
CCOC(=O)Oc1c(OC)cc(C(=O)O[C@@H]2C[C@@H]3CN4CCc5c([nH]c6cc(OC)ccc56)[C@H]4C[C@@H]3[C@H](C(=O)OC)[C@H]2OC)cc1OC	32µM*!	-17%[29.6 µM]
CCCCC[C@H](O)CC[C@H]1[C@H](O)CC(=O)[C@@H]1CCCCCCC(=O)O	-14%	-18%[11.4 µM]
CCOC(=O)C1=C(C)NC(C)=C(C(=O)OC)C1c1cccc(Cl)c1Cl (configuration not stated)	56µM*!	?
CCCCCCOc1ccccc1C(N)=O	-10%	?
COc1cc2ccc(=O)oc2cc1O	100µM*!	-16%
CCCCCCCCCCC/C=C\C(C)(C)/C=C\CCCC(=O)O	-58%	35µM*!
Cc1ccc(SC[C@H](Cc2ccccc2)N2CC[C@@H](C)CCC2=O)cc1	-25%	?
COc1ccccc1-c1nc(N(C)Cc2ccco2)c2ccccc2n1	-1%	?
CC(=O)N1CCC2(CCCN(c3cccc(-c4ccccc4)c3)C2)CC1	100µM*	45µM*
COc1ccc(C(=O)CC(=O)c2ccc(C(C)(C)C)cc2)cc1	-40%	3%
CN(C)C(=O)c1ccc(/C=C/c2ccnc3ccccc23)cc1	?	20%
COc1ccc2c(c1)OC(C)CN(CC(=O)NCc1cn[nH]c1-c1ccc(F)cc1)C2 (configuration not stated)	12%	?
O=C(O)c1cc(O)c2c(c1)[C@H]([C@H]1c3cc(C(=O)O)cc(O)c3C(=O)c3c(O[C@@H]4O[C@H](CO)[C@@H](O)[C@H](O)[C@H]4O)cccc31)c1cccc(O[C@@H]3O[C@H](CO)[C@@H](O)[C@H](O)[C@H]3O)c1C2=O	?	79µM*
COc1cc(CN2CCCC(n3cc(C(=O)N4CCCC4)nn3)C2)cc(OC)c1 (configuration not stated)	-14%	-6%
O=C1N[C@@H](Cc2c[nH]c3ccccc23)C(=O)N[C@H]1Cc1c[nH]c2ccccc12	4%	-1%
CCCc1c(OCCCCc2nn[nH]n2)ccc(C(C)=O)c1O	10%	8.9µM*!
CC[N+](C)(C)c1ccc(/C=C/c2ccnc3ccccc23)cc1	-130%	45µM*
CCCCCCC/C=C\CCCCCCCCC(=O)O	-26%	28µM*
c1ccc(C(NCc2cccnc2)(c2ccccc2)c2ccccc2)cc1	?	10µM*
Nc1c2ccccc2nc2ccccc12 (tested in a mixture with another compound)	1%	79µM*
Cc1cnc(C)c(-c2cccc3c2OC(CNC(=O)/C=C/c2ccncc2)C3)n1 (configuration not stated)	0%	-8%
Cc1ccn(CCC(=O)NCC2Cc3cc(Cl)cc(-c4ccc5[nH]ccc5c4)c3O2)n1 (configuration not stated)	12%	-14%
O=C(c1ccco1)N1CCC2(CC1)CN(c1ccc(-c3ccccc3)cc1)C2	?	-24%
Cc1cc(-c2cc(F)cc3c2OC(CNC(=O)CCn2cncn2)C3)ccc1F (configuration not stated)	6%	79µM*
CN(C)c1ncc2nc(-c3ccc(F)cc3)c(=O)n(CCc3ccccc3)c2n1	-38%	-3%
CN(C)c1ccc(/C=C/c2ccnc3c(-c4ccccc4)cccc23)cc1	?	-16%
COc1ccc(-c2nc3cnc(Oc4ccccc4)nc3n(CCC#N)c2=O)cc1	?	-28%
